# Values joined by “and” are separate entries in the source; they are usually repeats but may differ in a detail not shown here. Identical values can stand only once. Counter-ions that a name gives are not always drawn.
# Tested on: LASCPC-01
# Test: cell viability relative to DMSO control (fraction); higher = less growth inhibition (more viable cells)
# Conditions: 2 µM; 72 h
# Summary of the method: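 LASCPC-01 human prostate cancer cells were grown in modified HITES medium with 5% fetal bovine serum at 37°C and 5% CO2. They were seeded in 384-well plates and given each compound at 2 μM for 72 hours. Viability was read by CellTiter-Glo luminescence and expressed as the ratio of compound-treated to solvent-control signal, with three replicates. Only serotonin-pathway compounds from a 7315-compound library are included.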
row,Structure (SMILES),cell viability
1,CN(C)CC(c1ccc(O)cc1)C1(O)CCCCC1 (stereo not given) [Desvenlafaxine Succinate],0.883
2,Clc1ccc2c(c1)N=C(N1CCNCC1)c1ccccc1N2 [N-Desmethylclozapine],0.907
3,COc1ccccc1N1CCN(CCN(C(=O)C2CCCCC2)c2ccccn2)CC1,0.987 and 1.03
4,COc1ccccc1N1CCN(CCCNc2cc(=O)n(C)c(=O)n2C)CC1 [Urapidil HCl],0.425
5,Cc1cc(NC(=O)Nc2ccc3c(ccn3C)c2)sn1,0.944
6,CCC(=O)c1c(O)cc(O)cc1O [Flopropione],0.95
7,CC(C)COc1ccc(CNC(=O)N(Cc2ccc(F)cc2)C2CCN(C)CC2)cc1 [Pimavanserin tartrate],0.514
8,Cc1nccn1CC1CCc2c(c3ccccc3n2C)C1=O (stereo not given) [Ondansetron hydrochloride],1.12
9,N=C(N)NC(=N)Nc1ccccc1 [Phenylbiguanide],0.637
10,CN1CCC(c2c[nH]c3ccc(NC(=O)c4ccc(F)cc4)cc23)CC1,0.954
11,Cc1[nH]cnc1CN1CCc2c(c3ccccc3n2C)C1=O [Alosetron hydrochloride],1.11
12,CC(N)C(=O)OC(C)(C)Cc1ccc(Cl)cc1 (stereo not given) [Alaproclate hydrochloride],1.13
13,O=C(O[C@@H]1C[C@@H]2C[C@H]3C[C@H](C1)N2CC3=O)c1c[nH]c2ccccc12 [Dolasetron mesylate hydrate],1.07
14,O=c1ccccn1CC1(O)CCN(Cc2ccccc2)CC1,1.05
15,COc1cc(N)c(Cl)cc1C(=O)NC1CCN(CCCOc2ccc(F)cc2)CC1OC (stereo not given) [Cisapride],0.803

# From the supplement of paper PMC10042075
